Screening data from PubChem BioAssay.
ELG1 DNA repair: qHTS screen for small molecules that inhibit ELG1-dependent DNA repair in human embryonic kidney (HEK293T) cells expressing luciferase-tagged ELG1; HEK293T ELG1-luciferase reporter, luminescence, 16 h; DNA damage induced by 5-fluorouridine; Potency, µM (series often up to 46.1 µM), inactives show at the top dose activity change, negative = inhibition, usual class: inhibitors; actives 2.3% (n = 330,000); note: potency is the fitted concentration of half-maximal effect; nearly all actives have a fitted effect of over 55% in size
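HEK293T cells expressing luciferase-tagged ELG1 (2,000/well) received 5-Fluorouridine plus compound or DMSO for 16 hr at 37 °C. Luciferase was read by ONE-Glo luminescence after 30 min at room temperature.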
HT1080-NT tox: qHTS for induction of synthetic lethality in tumor cells producing 2HG: qHTS for the HT-1080-NT fibrosarcoma cell line. AID 686970, 2013. actives 1.6% (n = 360,000). Potency, µM (highest dose often 46.1 µM), for the others: at the top dose activity, negative = less viability, most hits filed as cytotoxic. HT-1080-NT fibrosarcoma viability, CellTiter-Glo ATP luminescence, 48 h;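 note: NT is the 2HG producing partner of a matched IDH1 knockdown line; potency is the fitted concentration of half-maximal effect; 0% = DMSO-treated cells and -100% = media-only wells without cells; nearly all actives have a fitted effect of over 55% in size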
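HT-1080-NT; 750 cells/well; 5% FBS RPMI; 48 h compound, 37 degrees C; CellTiter-Glo luminescence; curve fitting and curve-class assignment.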
TDP1 cell noCPT: qHTS for Inhibitors of human tyrosyl-DNA phosphodiesterase 1 (TDP1): qHTS in cells in absence of CPT | DT40 Tdp1-/- hTDP1 cells, no CPT, ATP luminescence, 48 h | Potency, µM (series often up to 46.2 µM), without a hit: at the highest dose activity change, negative = growth inhibition, hits mostly inhibitors | actives 15% (n = 420,000) | AID 686978, 2013; note: potency is the fitted concentration of half-maximal effect; nearly all actives have a fitted effect of over 55% in size
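Chicken DT40 Tdp1-/- cells complemented with human TDP1, screened without camptothecin (DMSO vehicle only), 400 cells/well. Compounds pin-transferred, cells incubated at 37 °C for at least 48 hr. Growth read as ATP-dependent luminescence (CellTiter-Glo, 30 min at RT).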
IL-1B inflam inh: qHTS for Inhibitors of Inflammasome Signaling: IL-1-beta AlphaLISA Primary Screen. AID 743279, 2014. activity change, % at 57.5 µM. THP-1 LPS/ATP IL-1B secretion, AlphaLISA, 16 h; active compounds read low. actives 4.7% (n = 360,000); in the data active = activity change below about -50%; inconclusive = mostly about -30% to -49%
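THP-1 cells pretreated 1 hr with compounds (up to 57.5 uM final), then stimulated with LPS (250 ng/mL final) plus ATP (1.25 mM final); secreted IL-1B measured by AlphaLISA after 16 hr, decreased signal indicating inhibition.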
DT40 TDP1 CPT: qHTS for Inhibitors of human tyrosyl-DNA phosphodiesterase 1 (TDP1): qHTS in cells in presence of CPT | chicken DT40 Tdp1-/-;hTDP1 cells + 20 nM CPT, ATP luminescence, 48 h | Potency, µM (series often up to 46.2 µM), for the others: at the top dose activity change, negative = growth inhibition, usual class: inhibitors | actives 12% (n = 420,000) | AID 686979, 2013; note: potency is the fitted concentration of half-maximal effect; nearly all actives have a fitted effect of over 55% in size
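Chicken DT40 Tdp1-/- cells complemented with human TDP1, 400 cells/well, exposed to compounds plus 20 nM camptothecin for at least 48 h at 37 C; viability read as ATP content by CellTiter-Glo luminescence.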
HT1080 IDH1KD tx: qHTS for induction of synthetic lethality in tumor cells producing 2HG: qHTS for the HT-1080-IDH1KD cell line; actives 2% (n = 360,000); Potency, µM (top dose mostly 46.1 µM), for the others: top-dose activity, negative = toxicity, most hits filed as cytotoxic; HT-1080 IDH1 knockdown viability, ATP luminescence, 48 h;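 note: potency is the fitted concentration of half-maximal effect; 0% = DMSO wells and -100% = cell-free medium wells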
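After a 2 h attachment period, IDH1KD HT-1080 cells took pin-transferred compound for 48 h at 37 °C; ATP-based luminescence after 10 min room-temperature reagent incubation reported viability.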
Starred values were filed as active, the others as inactive; ? = inconclusive; · = not tested or not shown. The list is not random: actives were taken first. Their share in the collection is about 19%. Unless noted, calls come from the whole dose curve; as a rule, active = well fitted curve in the direction sought with a large enough effect; inconclusive = small, poorly fitted or top-dose-only effect, or another doubt; inactive = no such curve, though single readings can be large; an effect the other way counts as inactive or inconclusive. Unless noted, % is set by controls: 0 for no effect and ±100 for the full control effect.

SMILES	ELG1 DNA repair	HT1080-NT tox	TDP1 cell noCPT	IL-1B inflam inh	DT40 TDP1 CPT	HT1080 IDH1KD tx
CC(=O)c1sc(Nc2ccccc2)nc1C	·	6%	-15%	29	-20%	7%
CCCNC(=O)C1CCN(c2ccc(S(=O)(=O)N3CCOCC3)cc2Cl)CC1	?	5%	-30%	0	15µM*	3%
Cc1ccc(C(=O)Nc2ccc3cn[nH]c3c2)cc1S(=O)(=O)N1CCOCC1	20%	0%	?	6	?	-5%
CCOC(=O)c1c(-c2ccc(F)cc2)csc1NC(=O)c1c(-c2ccccc2)noc1C	?	0%	21µM*	-4	?	?
Cc1ccc(NS(=O)(=O)c2cc(NC(=O)C(C)Oc3ccccc3)ccc2C)c(C)c1 (stereo not given)	?	-30%	23µM*	-2	?	?
COc1ccccc1C(=O)NC(=O)COC(=O)C1CC1C (stereo not given)	21%	-7%	-3%	2	-15%	-1%
CCN(CC)S(=O)(=O)c1cc(NC(=O)C2CC(=O)N(Cc3ccccc3)C2)ccc1Cl (stereo not given)	?	-3%	16µM*	-14	?	-29%
CC(c1ccccc1)N1CCn2c(nc3cc(NS(C)(=O)=O)ccc32)C1 (stereo not given)	?	1%	?	103	1%	-15%
CC(OC(=O)CCCNC(=O)c1ccc(Cl)cc1)C(=O)N(C)Cc1ccccc1 (stereo not given)	?	1%	?	32	?	7%
CC(=O)C1=C(O)CCCC1=NCc1nc2ccccc2[nH]1	-10%	-1%	?	-9	2%	-2%
OCCN1CCN(CCOc2ccccc2-c2ccccc2)CC1	-2%	-14%	?	-26	?	-15%
C=CCSc1n[nH]c(-c2ccc(OCCCC)cc2)n1	?	-10%	?	14	?	-11%
COc1ccc(CNCCC(c2ccc(OC(C)C)cc2)c2ccccc2OC)cc1 (stereo not given)	-11%	?	12µM*	-97*	13µM*	?
Cc1ccc(S(=O)(=O)N2CCc3ccccc3C2CC(=O)O)cc1 (stereo not given)	0%	4%	13%	34	-6%	9%
COc1ccccc1OCCCCn1c(C2CC(=O)N(c3ccccc3Cl)C2)nc2ccccc21 (stereo not given)	·	·	-26%	·	?	·
CCN(CC)C(=O)c1scc2c1OCCO2	?	-2%	-20%	-56*	-3%	-3%
Cn1nc(C2CC2)cc1NC(=O)C1(C)CCN1C(=O)c1ccccc1CCc1ccccc1 (stereo not given)	·	?	16µM*	-9	29µM*	6%
Brc1ccccc1CN1CCN(Cc2c[nH]c3ccccc23)CC1	·	7.3µM*	1.5µM*	-103*	0.52µM*	23µM*
OC(c1ccccc1)(c1nc(-c2cc3ccccc3o2)cs1)C(F)(F)F (stereo not given)	·	16µM*	16µM*	0	21µM*	?
CCNC(=O)N1C(CC(=O)OCC)C(=O)NC2CCCCC21 (stereo not given)	2%	12%	1%	3	-3%	17%
CC(=O)Nc1ccc(S(=O)(=O)N(Cc2ccco2)Cc2cc3ccccc3[nH]c2=O)cc1	?	-28%	?	0	?	-9%
Cc1ccc(-n2cnnn2)cc1S(N)(=O)=O	·	·	-16%	·	13%	·
CC1Cc2nc(SCC(=O)c3ccccc3)n(Cc3ccccc3)c(=O)c2S1 (stereo not given)	5%	-20%	10µM*	?	10µM*	-11%
O=C(Nc1nccs1)c1cc([N+](=O)[O-])ccc1Cl	10%	?	?	-25	?	?
Cc1cnc2c(c1SCC(=O)NCc1ccccc1Cl)c(=O)n(C)c(=O)n2C	·	·	-19%	·	-14%	·
SMILES	ELG1 DNA repair	HT1080-NT tox	TDP1 cell noCPT	IL-1B inflam inh	DT40 TDP1 CPT	HT1080 IDH1KD tx
Cn1cc(-c2coc3c(C(=O)Nc4ccccc4)cccc23)cn1	·	-18%	?	-29	?	-9%
CC(C)CC(OC(=O)c1nsc(Cl)c1Cl)C(=O)NCC1CCCO1 (stereo not given)	11%	18%	8%	16	-5%	6%
CN(Cc1ccc(OC(F)F)cc1)C(=O)c1ccc(S(=O)(=O)N(C)c2ccccc2)cc1	?	-11%	-14%	-18	?	-5%
COCCOC(=O)c1[nH]c2c(c1C)C(=O)CC(c1cccs1)C2 (stereo not given)	-19%	?	1.3µM*	90	1.2µM*	4.6µM*
CCN(c1ccc(NC(=O)COC(=O)/C=C/c2ccco2)cc1)C(C)C	16%	0%	18µM*	-2	26µM*	0%
CCCCC(=O)OC1=C(C(=O)c2ccccc2)N(CC)S(=O)(=O)c2ccccc21	·	·	7.3µM*	·	21µM*	·
CCc1cccc(NC(=O)c2c(C)oc3ncnc(N4CCCCC4)c23)c1	·	·	9.2µM*	·	13µM*	·
O=C(NCCN1CCOCC1)C(=O)NCC1OCCN1S(=O)(=O)c1ccc(Cl)cc1 (stereo not given)	·	7%	-24%	16	17%	7%
COc1ccc(C(CNC(=O)COc2cc(C)cc(C)c2)N2CCCCC2)cc1 (stereo not given)	·	·	?	·	23µM*	·
CCOc1ccc(/C=N/Nc2ccccn2)cc1OC	?	-12%	?	-4	-32%	-10%
COc1cc(NC(=O)CC(c2cccs2)N2Cc3ccccc3C2=O)cc(OC)c1OC (stereo not given)	·	·	23µM*	·	23µM*	·
CCC(O)(c1ccc(OC)cc1)C(CN1CCOCC1)c1ccccc1 (stereo not given)	7%	4%	?	3	?	-2%
CC(C)Cn1cnc2c(Sc3c([N+](=O)[O-])ncn3C)nc(N)nc21	·	-8%	?	-101*	?	-12%
C[C@@H]1C[C@H]2[C@@H]3CCC4=CC(=O)C=C[C@]4(C)[C@@]3(F)[C@@H](O)C[C@]2(C)[C@@]1(O)C(=O)COP(=O)(O)O	10%	-1%	3%	-19	3%	25%
